Each structure is given as a SMILES string. Hit rate of the full screen: of about 2,100 compounds, about 940 (45%) were called active. Another 48% or so got no clear call; they are omitted. So high a share suggests a set chosen from earlier hits. The list shows a part of the results. Values without a mark were called inactive. Calls come from the whole dose curve; as a rule, active = well fitted inhibition curve with a large enough effect; inconclusive = small, poorly fitted or top-dose-only effect; inactive = no such curve, though single readings can be large or run the other way.
Potency is the fitted concentration of half-maximal effect.

This assay in a line: Confirmatory qHTS for Inhibitors of ATXN expression.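 For activity change, negative = inhibition: 0% = DMSO vehicle wells and -100% = medium-only wells without cells.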 Note: nearly all actives have a fitted effect of over 65% in size. To be noted: ATXN2-luciferase reporter cells, luminescence, 24 h; series mostly up to 11.5 µM; activity change, negative = inhibition: at the top concentration. An outline of the steps: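 A titration, incubated 24 h with reporter cells expressing ATXN2-luciferase. Luminescence (SteadyGlo) gives ATXN2 expression, multiplexed GF-AFC fluorescence gives viability; normalised to DMSO and medium-only wells.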
On to `O=C(c1cccc(Cl)c1)c1nn(-c2ccccc2)c(=O)cc1C(F)(F)F`, for which the Potency was 31.6 µM (active).

Consider `CCCCCC(=O)N/N=C(\C)c1ccccn1`, for which the Potency is 0.501 µM (active).

With `CC(C)C(=O)NC(c1cccc([N+](=O)[O-])c1)c1ccc2cccnc2c1O` (stereo not given), the Potency is 2.24 µM (active).

Consider `CCC(=O)NC(c1ccco1)c1cc(Br)c2cccnc2c1O` (stereo not given), for which the Potency is 11.2 µM (active).

In the case of `C=CCc1cccc(/C=N/NC(=O)CCC(=O)Nc2ccc(F)cc2)c1O`, the Potency was 3.55 µM (active).

For the molecule `Oc1[nH]c2ccc(Br)cc2c1N=NC(=S)N1CCOCC1`, the Potency is 0.631 µM (active).

For the molecule `CCCCCCc1cc2cc(C(=O)Nc3ccccc3)c(=O)oc2cc1O`, the Potency was 0.794 µM (active).

`CN1C2CCC1/C(=C\c1ccccc1)C(=O)/C2=C\c1ccccc1`: the Potency is 14.1 µM (active).

For `O=C(N/N=C/c1sc(N2CCOCC2)nc1-c1ccccc1)c1ccccc1O`, the Potency is 28.2 µM (active).

As to `COC(=O)c1ccc(N2CCOCC2)c(NC(=O)Nc2cccc(OC)c2)c1`, the “activity change, negative = inhibition” value is -5.44%.

Take `CN(CC(=O)Nc1cccc(F)c1)CC(=O)Nc1cccc2ccccc12`: the “activity change, negative = inhibition” value is -23.6% [at 57.5 µM].

Regarding `CNc1nc2c(N)ncnc2n1[C@H]1O[C@@H](CO)[C@H](O)[C@@H]1O`, the Potency was 2.82 µM (active).

Take `Cn1c(CCN2CCN(c3ccccn3)CC2)nc2cc(NC(=O)COc3ccc(Cl)cc3)ccc21`: the Potency was 11.2 µM (active).

Turning to `O=C(O)CCn1cc(/C=C/C(=O)c2ccc(Cl)cc2)c(-c2ccc(Br)cc2)n1`, the Potency is 25.1 µM (active).

On to `O=[N+]([O-])c1c(Nc2ccccn2)cc(Cl)c2nonc12`, for which the Potency was 7.94 µM (active).

In the case of `O=C(Nc1nc(-c2ccc(F)c(F)c2)cs1)Nc1ccc(F)cc1F`, the Potency is 1.41 µM (active).

Turning to `COc1ccc(C2CC(c3ccccc3C(F)(F)F)=NN2c2ccc(S(N)(=O)=O)cc2)cc1` (stereo not given), the Potency is 25.1 µM (active).

As to `Cc1ccc(/C=C2/SC(=S)N(CCCC(=O)Nc3ccc(O)cc3)C2=O)cc1`, the Potency is 1.41 µM (active).

`COc1cc(OC)cc(-c2cc3nc(C)c(CCC(=O)O)c(C)n3n2)c1`: the Potency is 0.562 µM (active).

`C=CCn1cnc2c(c1=O)c1nc3ccccc3nc1n2/N=C/c1cc(OC)c(OC)c(OC)c1`: the Potency is 14.1 µM (active).

Turning to `COc1ccccc1-c1cc(NC=O)c2ncc(-c3ccc(F)cc3)n2c1`, the Potency was 22.4 µM (active).

For `CN(c1ccccc1)S(=O)(=O)c1cccc(NC(=O)c2cc(=O)c3ccccc3o2)c1`, the Potency is 28.2 µM (active).

Take `Cc1ccc2c(c1)C1CN(C)CCC1N2C(=S)NC(=O)c1ccc(Br)cc1` (stereo not given): the “activity change, negative = inhibition” value was -21.5%.

Consider `NNC(=O)/C(=N/Nc1ccccc1)S(=O)(=O)c1ccc(Cl)cc1`, for which the Potency was 4.47 µM (active).

For `CCN(CC)CCNC1=NCCn2c1cc1cc(OC)ccc12`, the Potency is 1.78 µM (active).

As for `C=CCc1cccc(/C=N/NC(=O)CNc2ccccc2)c1O`, the Potency was 2.82 µM (active).

As for `O=C(Nc1ccc(OCC(F)(F)C(F)F)c(C(F)(F)F)c1)c1ccc(Cl)cc1`, the Potency is 3.55 µM (active).

Take `CCn1c(C)nc2cc(C(=O)N/N=C(\C)c3ccc(OC)cc3O)ccc21`: the Potency was 15.8 µM (active).

As for `COc1cc(C=CC(=O)c2cc(OC)c(OC)c(OC)c2)cc(OC)c1OC`, the Potency is 8.91 µM (active).

`Cc1ccc(N=Nc2ccc(O)c3ncccc23)cc1`: the Potency was 3.16 µM (active).

Turning to `COc1ccccc1N1CCN(Cc2ccc(O)c3ncccc23)CC1`, the Potency is 0.562 µM (active).

On to `CC(C)C[C@H](N)c1cn([C@@H](CCCCN)C(=O)N2CCNCC2)nn1`, for which the “activity change, negative = inhibition” value is -10.6%.

On to `COc1ccc(Cc2nnc(N/N=C/c3ccc(O)cc3)[nH]c2=O)cc1OC`, for which the Potency is 0.631 µM (active).

In the case of `CCCCC(=O)NC(c1ccccc1Cl)c1ccc2cccnc2c1O` (stereo not given), the Potency was 2 µM (active).

Consider `COc1cc2ccnc(Cc3cccc(OC)c3OC)c2cc1OC`, for which the Potency is 1 µM (active).

With `Cc1cccc(NC(=O)c2cc(-c3ccccn3)nc3ccccc23)c1C`, the Potency was 17.8 µM (active).

Regarding `Cn1ncc2c(N3CCN(c4ccc(Cl)c(Cl)c4)CC3)ncnc21`, the Potency was 1.58 µM (active).

As for `O=C(CSc1ccc2ccccc2c1)Nc1nc2ccccc2[nH]1`, the Potency is 2.82 µM (active).

Take `CCSc1nc2ccccc2n1C(=O)/C=C\c1ccc(OC)c(OC)c1`: the Potency is 8.91 µM (active).

For the molecule `O=[N+]([O-])c1ccc(O)c(/C=N/Nc2ccccn2)c1`, the Potency is 0.631 µM (active).

As for `O=C(NCc1ccco1)c1ccc(-c2cccc(Cl)c2)o1`, the “activity change, negative = inhibition” value was 40.1% [at 57.5 µM].

For the molecule `CC1CCN(Cc2c(C(=O)N/N=C/c3ccccc3O)nnn2-c2nonc2N)CC1`, the Potency was 1.78 µM (active).

For the molecule `COc1ccc(F)cc1-c1cc(NC=O)c2ncc(-c3cccc(C(=O)N(C)C)c3)n2c1`, the Potency was 3.55 µM (active).

Consider `Oc1ccc(CN2CCC(Cc3ccccc3)CC2)c2cccnc12`, for which the Potency was 0.891 µM (active).

Turning to `COc1ccc(C(NC(C)=O)c2cc(Cl)c3cccnc3c2O)cc1` (stereo not given), the Potency is 1.78 µM (active).

As to `O=c1[nH]c(CN2CCN(c3ncccn3)CC2)nc2c(Br)cc(Br)cc12`, the Potency is 2.82 µM (active).

Consider `Cc1ccc(OCC(O)Cn2c(=N)n(CCN3CCCCC3)c3ccccc32)cc1` (stereo not given), for which the Potency was 14.1 µM (active).

On to `CCc1ccccc1OCC(=O)Nc1nc(-c2cccnc2)cs1`, for which the Potency is 14.1 µM (active).

On to `O=C(Oc1c(CN2CCOCC2)cc(Cl)c2cccnc12)c1ccccc1`, for which the Potency was 3.55 µM (active).

For the molecule `COc1cc2[nH]c(=O)n(CCCCCC(=O)N3CC=C(c4ccccc4)CC3)c(=O)c2cc1OC`, the Potency is 3.16 µM (active).

With `CCOC(=O)COc1ccc(Br)cc1/C=C/c1[nH]c(=O)[nH]c(=O)c1[N+](=O)[O-]`, the “activity change, negative = inhibition” value is -23.6%.

With `N#Cc1c(Oc2ccc3ccccc3c2)sc(C(=O)c2ccccc2)c1N`, the Potency was 14.1 µM (active).

`CN(C)CCNc1ccc2nnn3c4ccc(O)cc4c(=O)c1c23`: the Potency is 2 µM (active).

As for `Cc1ccc2[nH]c(O)c(N=NC(=O)C3CC3c3ccccc3)c2c1Br` (stereo not given), the “activity change, negative = inhibition” value is -23.6%.

As for `Cc1ccc(Cl)cc1-c1ccc(C=Nc2ccc(N3CCOCC3)cc2)o1`, the Potency is 12.6 µM (active).

Source of the values: PubChem BioAssay AID1745848 (National Center for Advancing Translational Sciences (NCATS), 2022).
